Here are results for one compound from ChEMBL document CHEMBL1961873, “Compounds: GSK PKIS; Assays: Nanosyn kinase panel” (2012).

Assay [1] has as its target Sphingosine kinase 1 (Homo sapiens) (UniProt Q9NYA1). To be noted: at 1 µM.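 Note: mean SPHK1 inhibition value reported from the GSK PKIS kinase panel screen.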
Assay [2] concerns the target T1, Sphingosine kinase 2 (Homo sapiens) (UniProt Q9NRA0).
T1 sequence (whole entry): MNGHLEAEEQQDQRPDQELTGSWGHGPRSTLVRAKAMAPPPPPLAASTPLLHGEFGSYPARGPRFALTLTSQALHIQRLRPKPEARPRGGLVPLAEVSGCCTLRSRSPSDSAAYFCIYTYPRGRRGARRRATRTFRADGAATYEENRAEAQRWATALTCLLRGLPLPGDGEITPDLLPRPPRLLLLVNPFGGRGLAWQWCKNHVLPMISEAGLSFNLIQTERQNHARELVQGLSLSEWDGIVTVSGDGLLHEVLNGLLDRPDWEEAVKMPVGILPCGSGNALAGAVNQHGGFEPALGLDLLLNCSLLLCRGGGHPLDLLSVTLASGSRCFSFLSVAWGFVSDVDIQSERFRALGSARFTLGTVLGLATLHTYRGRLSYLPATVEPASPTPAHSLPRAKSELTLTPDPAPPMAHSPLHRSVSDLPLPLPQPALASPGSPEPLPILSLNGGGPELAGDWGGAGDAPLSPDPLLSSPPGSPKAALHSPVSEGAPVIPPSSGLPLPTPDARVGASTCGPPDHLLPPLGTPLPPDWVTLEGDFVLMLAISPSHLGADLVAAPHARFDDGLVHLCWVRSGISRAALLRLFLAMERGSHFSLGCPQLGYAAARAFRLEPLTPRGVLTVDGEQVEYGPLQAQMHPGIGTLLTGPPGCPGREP
To be noted: at 0.1 µM.

Assay [3] addresses T1, Sphingosine kinase 2 (Homo sapiens). To be noted: at 1 µM.
For assay [4], the target named is Casein kinase II subunit alpha (Homo sapiens) (UniProt P68400). To be noted: at 0.1 µM.
Assay [5] has the same target. To be noted: at 1 µM.
For assay [6], the target named is T2, Inhibitor of nuclear factor kappa-B kinase subunit alpha (Homo sapiens) (UniProt O15111).
T2 sequence (whole entry): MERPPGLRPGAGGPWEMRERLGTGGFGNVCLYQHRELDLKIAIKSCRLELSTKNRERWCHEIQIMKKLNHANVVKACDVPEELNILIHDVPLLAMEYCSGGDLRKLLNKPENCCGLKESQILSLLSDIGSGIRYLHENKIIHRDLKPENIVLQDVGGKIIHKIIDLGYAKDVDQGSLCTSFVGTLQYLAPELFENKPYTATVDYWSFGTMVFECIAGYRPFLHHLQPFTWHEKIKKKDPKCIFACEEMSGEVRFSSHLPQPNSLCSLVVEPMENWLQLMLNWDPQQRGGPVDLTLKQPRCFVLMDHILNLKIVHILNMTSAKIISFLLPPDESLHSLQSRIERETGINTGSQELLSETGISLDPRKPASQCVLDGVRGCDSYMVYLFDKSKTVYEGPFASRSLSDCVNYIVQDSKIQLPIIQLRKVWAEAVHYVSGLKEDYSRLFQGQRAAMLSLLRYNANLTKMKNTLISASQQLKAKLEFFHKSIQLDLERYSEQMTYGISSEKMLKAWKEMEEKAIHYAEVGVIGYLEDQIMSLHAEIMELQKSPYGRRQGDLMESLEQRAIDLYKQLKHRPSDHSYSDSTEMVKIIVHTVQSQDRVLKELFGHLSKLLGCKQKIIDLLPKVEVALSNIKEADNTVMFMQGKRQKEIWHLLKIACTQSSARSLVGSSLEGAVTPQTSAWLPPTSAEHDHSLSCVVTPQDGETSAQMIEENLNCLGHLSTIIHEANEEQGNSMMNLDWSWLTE
Particulars: at 0.1 µM.

Assay [7] has as its target T2, Inhibitor of nuclear factor kappa-B kinase subunit alpha (Homo sapiens). To be noted: at 1 µM.
The target in assay [8] is T3, Inhibitor of nuclear factor kappa-B kinase subunit beta (Homo sapiens) (UniProt O14920).
T3 sequence (whole entry): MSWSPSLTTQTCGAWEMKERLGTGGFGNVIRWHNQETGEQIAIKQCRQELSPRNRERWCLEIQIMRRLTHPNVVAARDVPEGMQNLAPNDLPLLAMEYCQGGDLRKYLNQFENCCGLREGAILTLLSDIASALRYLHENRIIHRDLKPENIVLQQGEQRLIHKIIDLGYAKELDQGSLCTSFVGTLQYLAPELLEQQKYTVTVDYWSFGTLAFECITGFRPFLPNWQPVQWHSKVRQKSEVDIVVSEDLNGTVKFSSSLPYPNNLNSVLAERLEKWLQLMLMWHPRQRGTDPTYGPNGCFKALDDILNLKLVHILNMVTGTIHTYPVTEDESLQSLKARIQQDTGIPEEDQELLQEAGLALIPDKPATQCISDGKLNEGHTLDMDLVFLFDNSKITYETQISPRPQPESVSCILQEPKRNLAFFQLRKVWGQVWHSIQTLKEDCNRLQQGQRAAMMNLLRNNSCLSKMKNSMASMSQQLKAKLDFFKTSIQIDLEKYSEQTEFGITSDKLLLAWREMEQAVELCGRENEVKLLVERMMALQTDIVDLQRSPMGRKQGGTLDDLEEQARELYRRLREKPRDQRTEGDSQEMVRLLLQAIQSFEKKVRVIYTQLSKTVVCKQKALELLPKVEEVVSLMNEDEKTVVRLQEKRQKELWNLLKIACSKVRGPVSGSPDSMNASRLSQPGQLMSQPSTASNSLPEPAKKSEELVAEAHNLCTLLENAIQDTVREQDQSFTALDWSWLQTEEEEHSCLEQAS
Particulars: at 0.1 µM.

The target of assay [9] is T3, Inhibitor of nuclear factor kappa-B kinase subunit beta (Homo sapiens). Particulars: at 1 µM.
Assay [10] concerns the target T4, Inhibitor of nuclear factor kappa-B kinase subunit epsilon (Homo sapiens) (UniProt Q14164).
T4 sequence (whole entry): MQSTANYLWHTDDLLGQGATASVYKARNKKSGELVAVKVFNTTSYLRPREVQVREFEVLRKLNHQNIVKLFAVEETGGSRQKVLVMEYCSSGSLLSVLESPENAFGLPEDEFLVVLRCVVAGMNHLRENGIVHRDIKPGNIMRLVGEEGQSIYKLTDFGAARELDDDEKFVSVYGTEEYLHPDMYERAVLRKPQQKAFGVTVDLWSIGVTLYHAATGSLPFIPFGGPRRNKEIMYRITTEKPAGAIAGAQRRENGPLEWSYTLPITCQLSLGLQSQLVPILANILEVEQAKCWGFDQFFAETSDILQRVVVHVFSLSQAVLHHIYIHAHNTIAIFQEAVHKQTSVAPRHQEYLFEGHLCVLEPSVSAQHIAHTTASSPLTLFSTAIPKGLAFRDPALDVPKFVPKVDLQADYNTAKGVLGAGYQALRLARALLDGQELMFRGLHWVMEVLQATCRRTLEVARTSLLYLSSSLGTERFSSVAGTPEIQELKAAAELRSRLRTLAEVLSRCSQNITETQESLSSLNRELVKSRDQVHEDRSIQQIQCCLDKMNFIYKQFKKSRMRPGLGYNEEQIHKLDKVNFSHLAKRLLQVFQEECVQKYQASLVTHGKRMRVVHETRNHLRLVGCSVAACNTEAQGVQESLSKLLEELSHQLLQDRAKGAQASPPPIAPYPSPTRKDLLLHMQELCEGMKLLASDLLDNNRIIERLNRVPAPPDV
To be noted: at 0.1 µM.

Assay [11] addresses T4, Inhibitor of nuclear factor kappa-B kinase subunit epsilon (Homo sapiens). To be noted: at 1 µM.
The target of assay [12] is T5, Serine/threonine-protein kinase Nek1 (Homo sapiens) (UniProt Q96PY6).
T5 sequence (whole entry): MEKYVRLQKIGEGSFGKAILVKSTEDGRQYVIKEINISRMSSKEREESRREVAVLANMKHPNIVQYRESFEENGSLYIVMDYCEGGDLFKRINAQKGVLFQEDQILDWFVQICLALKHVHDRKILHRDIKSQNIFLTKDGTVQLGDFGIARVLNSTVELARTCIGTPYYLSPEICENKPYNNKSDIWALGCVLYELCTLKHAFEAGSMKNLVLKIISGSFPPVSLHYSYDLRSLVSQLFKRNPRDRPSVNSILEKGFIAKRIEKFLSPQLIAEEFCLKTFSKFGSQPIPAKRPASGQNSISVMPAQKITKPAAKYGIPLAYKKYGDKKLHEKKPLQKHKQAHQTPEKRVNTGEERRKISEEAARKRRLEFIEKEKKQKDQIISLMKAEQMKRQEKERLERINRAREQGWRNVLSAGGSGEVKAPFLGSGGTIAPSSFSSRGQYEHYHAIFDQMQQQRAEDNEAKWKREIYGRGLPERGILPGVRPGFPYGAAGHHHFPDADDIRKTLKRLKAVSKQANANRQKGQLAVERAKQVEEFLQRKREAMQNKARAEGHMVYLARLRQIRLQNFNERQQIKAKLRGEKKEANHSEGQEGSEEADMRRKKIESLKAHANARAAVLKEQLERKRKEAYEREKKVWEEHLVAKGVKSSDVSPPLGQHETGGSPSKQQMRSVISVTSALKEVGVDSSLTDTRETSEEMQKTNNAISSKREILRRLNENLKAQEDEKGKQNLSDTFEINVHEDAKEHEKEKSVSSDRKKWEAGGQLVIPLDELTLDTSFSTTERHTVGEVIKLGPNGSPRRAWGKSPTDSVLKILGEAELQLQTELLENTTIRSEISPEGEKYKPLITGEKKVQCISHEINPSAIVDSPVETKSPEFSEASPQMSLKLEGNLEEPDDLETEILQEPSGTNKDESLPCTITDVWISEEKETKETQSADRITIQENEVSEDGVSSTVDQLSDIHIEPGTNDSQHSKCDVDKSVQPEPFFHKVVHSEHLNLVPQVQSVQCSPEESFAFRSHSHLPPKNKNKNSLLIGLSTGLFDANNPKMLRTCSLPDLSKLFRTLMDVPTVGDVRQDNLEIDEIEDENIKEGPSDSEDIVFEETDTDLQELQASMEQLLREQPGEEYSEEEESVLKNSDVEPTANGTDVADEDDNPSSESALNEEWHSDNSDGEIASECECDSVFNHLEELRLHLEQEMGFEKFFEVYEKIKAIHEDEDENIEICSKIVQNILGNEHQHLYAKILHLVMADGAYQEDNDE
Particulars: at 0.1 µM.

Assay [13] addresses T5, Serine/threonine-protein kinase Nek1 (Homo sapiens). To be noted: at 1 µM.
In assay [14] the target is T6, Serine/threonine-protein kinase Nek2 (Homo sapiens) (UniProt P51955).
T6 sequence (whole entry): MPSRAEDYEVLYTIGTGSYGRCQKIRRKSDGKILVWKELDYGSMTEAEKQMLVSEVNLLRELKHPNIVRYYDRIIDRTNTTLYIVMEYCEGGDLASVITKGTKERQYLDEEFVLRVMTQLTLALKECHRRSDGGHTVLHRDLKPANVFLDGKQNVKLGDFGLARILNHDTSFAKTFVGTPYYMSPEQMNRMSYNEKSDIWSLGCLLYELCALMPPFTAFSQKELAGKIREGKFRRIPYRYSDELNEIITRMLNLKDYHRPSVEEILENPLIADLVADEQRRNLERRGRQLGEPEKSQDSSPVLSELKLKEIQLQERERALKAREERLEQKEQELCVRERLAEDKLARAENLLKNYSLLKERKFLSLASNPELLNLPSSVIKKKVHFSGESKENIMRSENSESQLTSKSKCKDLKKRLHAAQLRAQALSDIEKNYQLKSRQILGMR
Particulars: at 0.1 µM.

The target in assay [15] is T6, Serine/threonine-protein kinase Nek2 (Homo sapiens). To be noted: at 1 µM.
Assay [16] deals with Serine/threonine-protein kinase Nek6 (Homo sapiens) (UniProt Q9HC98). Particulars: at 0.1 µM.
Assay [17] has the same target. Particulars: at 1 µM.
Assay [18] concerns the target Serine/threonine-protein kinase Nek7 (Homo sapiens) (UniProt Q8TDX7). Particulars: at 0.1 µM.
For assay [19] the target is unchanged. To be noted: at 1 µM.
For assay [20], the target named is T7, Serine/threonine-protein kinase Nek9 (Homo sapiens) (UniProt Q8TD19).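 Note: reported value is the mean percent inhibition of NEK9.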
T7 sequence (whole entry): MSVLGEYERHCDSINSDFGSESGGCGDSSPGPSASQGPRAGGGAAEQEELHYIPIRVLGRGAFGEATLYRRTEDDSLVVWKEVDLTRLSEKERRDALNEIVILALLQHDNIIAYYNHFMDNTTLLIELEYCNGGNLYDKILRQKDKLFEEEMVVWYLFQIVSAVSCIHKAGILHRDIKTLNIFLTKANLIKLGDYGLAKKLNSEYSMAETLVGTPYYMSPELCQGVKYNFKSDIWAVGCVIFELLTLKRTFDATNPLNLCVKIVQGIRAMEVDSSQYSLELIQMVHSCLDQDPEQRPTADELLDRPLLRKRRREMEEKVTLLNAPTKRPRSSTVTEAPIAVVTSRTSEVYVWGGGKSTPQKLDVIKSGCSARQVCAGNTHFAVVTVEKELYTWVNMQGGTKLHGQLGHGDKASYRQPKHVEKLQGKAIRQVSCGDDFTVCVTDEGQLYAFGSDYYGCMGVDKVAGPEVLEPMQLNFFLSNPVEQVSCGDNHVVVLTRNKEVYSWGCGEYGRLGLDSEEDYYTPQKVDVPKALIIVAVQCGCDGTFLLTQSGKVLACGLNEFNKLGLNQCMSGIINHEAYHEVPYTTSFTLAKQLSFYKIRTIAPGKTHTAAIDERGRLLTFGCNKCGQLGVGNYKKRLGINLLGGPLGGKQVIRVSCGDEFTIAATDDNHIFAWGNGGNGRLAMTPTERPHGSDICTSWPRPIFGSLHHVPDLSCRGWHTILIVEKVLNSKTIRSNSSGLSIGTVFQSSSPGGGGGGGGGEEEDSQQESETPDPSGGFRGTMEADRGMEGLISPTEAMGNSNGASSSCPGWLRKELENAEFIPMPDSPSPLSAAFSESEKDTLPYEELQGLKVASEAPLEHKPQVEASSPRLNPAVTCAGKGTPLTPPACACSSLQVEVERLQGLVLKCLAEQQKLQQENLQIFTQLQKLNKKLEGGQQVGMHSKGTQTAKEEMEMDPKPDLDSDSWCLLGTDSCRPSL
Particulars: at 0.1 µM.

Structures are written as SMILES.

Chain of Casein kinase II subunit alpha (Homo sapiens) (P68400 whole entry, looked up): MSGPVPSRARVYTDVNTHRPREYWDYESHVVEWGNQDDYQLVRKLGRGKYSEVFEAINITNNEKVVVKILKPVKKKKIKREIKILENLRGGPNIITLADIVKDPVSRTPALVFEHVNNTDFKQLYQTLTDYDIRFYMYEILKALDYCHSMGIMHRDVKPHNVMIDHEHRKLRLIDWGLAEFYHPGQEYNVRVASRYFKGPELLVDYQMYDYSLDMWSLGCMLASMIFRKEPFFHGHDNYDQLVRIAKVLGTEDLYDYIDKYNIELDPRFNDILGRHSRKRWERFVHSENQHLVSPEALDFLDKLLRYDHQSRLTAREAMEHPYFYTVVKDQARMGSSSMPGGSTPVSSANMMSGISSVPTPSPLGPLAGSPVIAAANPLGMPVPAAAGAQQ
Chain of Serine/threonine-protein kinase Nek7 (Homo sapiens) (Q8TDX7 whole entry, looked up): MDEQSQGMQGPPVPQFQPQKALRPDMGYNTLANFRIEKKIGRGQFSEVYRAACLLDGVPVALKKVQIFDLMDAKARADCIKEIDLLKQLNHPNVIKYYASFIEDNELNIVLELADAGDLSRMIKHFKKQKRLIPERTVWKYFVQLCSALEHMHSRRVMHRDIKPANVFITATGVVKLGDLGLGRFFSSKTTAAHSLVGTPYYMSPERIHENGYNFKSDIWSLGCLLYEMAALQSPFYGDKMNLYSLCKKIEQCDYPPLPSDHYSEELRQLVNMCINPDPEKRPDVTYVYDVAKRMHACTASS
Chain of Serine/threonine-protein kinase Nek6 (Homo sapiens) (Q9HC98 whole entry): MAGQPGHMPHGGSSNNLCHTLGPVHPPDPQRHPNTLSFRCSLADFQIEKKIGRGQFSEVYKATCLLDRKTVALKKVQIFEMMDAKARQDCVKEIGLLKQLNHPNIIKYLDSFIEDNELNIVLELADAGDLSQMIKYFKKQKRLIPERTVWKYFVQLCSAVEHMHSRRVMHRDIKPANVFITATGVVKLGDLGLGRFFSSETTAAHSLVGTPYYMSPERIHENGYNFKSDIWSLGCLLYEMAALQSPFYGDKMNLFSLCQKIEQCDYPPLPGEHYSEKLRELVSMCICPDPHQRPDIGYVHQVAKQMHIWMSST
Chain of Sphingosine kinase 1 (Homo sapiens) (Q9NYA1 whole entry): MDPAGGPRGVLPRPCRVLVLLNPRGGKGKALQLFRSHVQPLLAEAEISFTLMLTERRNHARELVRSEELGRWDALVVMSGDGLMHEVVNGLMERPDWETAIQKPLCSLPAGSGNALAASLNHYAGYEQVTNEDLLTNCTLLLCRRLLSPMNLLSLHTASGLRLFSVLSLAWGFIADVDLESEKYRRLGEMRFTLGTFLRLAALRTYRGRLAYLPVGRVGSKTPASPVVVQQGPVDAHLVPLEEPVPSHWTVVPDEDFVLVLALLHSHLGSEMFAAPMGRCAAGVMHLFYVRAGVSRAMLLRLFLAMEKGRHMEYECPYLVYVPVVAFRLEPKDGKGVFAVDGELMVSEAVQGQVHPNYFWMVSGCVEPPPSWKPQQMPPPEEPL

Take `Fc1cccc(COc2ccc(Nc3ncnc4sc(-c5ccco5)cc34)cc2Cl)c1`: the inhibition is -6.23% in [1]; -2.56% in assay [2]; -0.56% in assay [3]; 8.17% in assay [4]; 3.13% in assay [5]; 8.13% in assay [6]. Moreover, the inhibition in assay [7] stood at 10.1%; in [8], 5.86%; in assay [9], 6.49%; in [10], 6.22%; in assay [11], 4.97%; in assay [12], 1.98%. The inhibition in assay [13] was found to be 3.24%; in assay [14], 3.69%; in assay [15], 5.99%; in assay [16] it was 1.71%; in assay [17] it was 2.07%; in [18] it was 2.72%. Further, the results for the inhibition in assay [19] and in [20] were 4.26% and 10.3%, respectively.
